BJeLR viability – BJeLR cell viability loss; BJeLR (HRASV12) viability, CellTiter-Glo ATP luminescence, 48 h; AID 1554; 300,000 compounds, 0.17% hits; inhibition, % (test concentration not listed); in the data active = inhibition above about 50%
PfHsp40 yeast – compounds rescuing yeast from Plasmodium falciparum HSP40 toxicity. S. cerevisiae expressing PfHsp40, growth rescue, ATP luminescence. growth rescue, % at 12.5 µM. 340,000 compounds, 0.68% hits. AID 504582; in the data active = growth rescue above about 28%, passing the limit was not always enough;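 also: yeast W303a lacking pdr1 and pdr3 grown in galactose medium; growth measured after three days at 30 °C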
MazEF act – activators of E. coli MazEF toxin-antitoxin RNase. P0AE70. FAM/BHQ RNA-DNA oligo cleavage fluorescence, 5 h. activation, % at 20 µM. 350,000 compounds, 0.32% hits; in the data active = activation above about 50%
Target sequence (P0AE70 whole entry, looked up): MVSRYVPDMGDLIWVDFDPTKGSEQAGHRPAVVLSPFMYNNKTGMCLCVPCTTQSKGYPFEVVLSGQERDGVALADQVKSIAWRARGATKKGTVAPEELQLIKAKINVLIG
PrPC surface inh – inhibitors of human cell surface prion protein PrPC | TR-FRET read-out | inhibition, % at 13.8 µM | 370,000 compounds, 0.43% hits; in the data active = inhibition above about 24%; also: 0% = median of the test wells and 100% = reference compound wells
PrP UTR inh – suppresses PrP 5' UTR mRNA reporter expression; inhibition, % (concentration not given with the values); AID 488862; 340,000 compounds, 0.35% hits; cell-based PrP 5' UTR mRNA reporter, plate reader; in the data active = inhibition above about 52%; also: 0 = median of the neutral control wells
VHR inh abs – DUSP3 (human) phosphatase inhibition | P51452 | inhibition, % at 13.3 µM | 290,000 compounds, 0.52% hits | recombinant VHR phosphatase, pNPP absorbance; in the data active = inhibition above about 50%
Target sequence (P51452 whole entry, looked up): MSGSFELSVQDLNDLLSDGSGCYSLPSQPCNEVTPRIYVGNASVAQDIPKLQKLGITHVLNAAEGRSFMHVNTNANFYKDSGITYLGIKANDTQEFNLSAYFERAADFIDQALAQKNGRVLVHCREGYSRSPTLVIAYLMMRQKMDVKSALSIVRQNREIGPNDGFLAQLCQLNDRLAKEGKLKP
An asterisk follows results filed as active; nt = no result shown. Shown are actives, neighbours in structure and some others; about 2.1% of the full set was active somewhere.

SMILES	BJeLR viability	PfHsp40 yeast	MazEF act	PrPC surface inh	PrP UTR inh	VHR inh abs
Cc1ccc(C=NNc2ccc([N+](=O)[O-])cn2)cc1	nt	36.3*	16.1	-3.6	-140.4	nt
c1ccc2nc(N3CCCC3)c(N3CCCC3)nc2c1	28.7	-1.8	-1.2	-4.4	-5.8	-0.8
Cc1ccc(C)c(C(=O)c2c(C)nc3sccn23)c1	nt	1.1	3.0	-4.5	-19.3	17.2
N#CC(C#N)=C1C=CC=CN1/C(=C\c1ccco1)C(=O)c1ccc(-c2ccccc2)cc1	nt	55.7*	1.4	1.9	-8.3	5.6
CCc1ccc(S(=O)(=O)Nc2c(NC3CCCCC3)c3ccccc3oc2=O)cc1	-1.4	-0.1	-1.3	nt	2.1	56.7*
CN(C)CCNC(=O)c1sc2nc(-c3ccccc3)cc(C(F)(F)F)c2c1N	3.5	0.0	30.6	-9.2	-25.0	16.5
O=CC1=C(c2ccccc2)Oc2ccccc2O1	12.1	494.6*	-1.6	7.2	-10.0	4.1
Cc1nc(C)c(C(=O)N(c2ccccc2F)C(C(=O)NCC2CCCO2)c2ccccc2)s1 (stereo not drawn)	-0.5	13.3	2.8	7.3	-11.2	54.4*
CC(=NNC(=S)N1CCCCC1)c1ccccn1	nt	nt	2.2	2.6	nt	nt
O=C1N(c2ccc(Cl)cc2)C(c2cccnc2)N2CCCN12 (stereo not drawn)	3.4	287.1*	8.2	8.9	-11.4	-6.2
CCN1C(=O)/C(=C\N(C)C)c2ccccc21	-5.6	41.2*	5.6	5.0	-13.8	8.8
Cc1cccc(CN2C(=O)N/C(=C/c3ccc(C)s3)C2=O)c1	10.8	1.3	189.5*	0.3	-26.6	32.7
CCn1c(=O)cc(SCC(=O)NCc2ccccn2)c2ccccc21	-21.6	1.0	-11.0	3.2	nt	54.7*
CC(NC(=S)NC1CCC(C(C)(C)C)CC1)c1ccccc1 (stereo not drawn)	0.8	71.3*	-1.7	10.7	-12.6	27.3
COCCCn1c(C)cc(C(=O)CN2c3cccc4cccc(c34)S2(=O)=O)c1C	nt	-1.0	-2.3	-20.9	-19.4	nt
COc1ccc(S(=O)(=O)NC2CCCCC2)cc1C	0.7	-0.8	2.1	nt	-15.6	18.2
CC(Oc1ccccc1)C(=O)NC1C(=O)N2C1SC(C)(C)C2C(=O)O (stereo not drawn)	1.9	0.4	-13.1	-8.6	-18.4	35.6
CC(Oc1ccc(C#N)cc1)C(=O)c1ccc(F)c(F)c1 (stereo not drawn)	nt	-0.6	3.4	10.3	-8.2	14.0
COc1ccc2ccccc2c1/C=N/N1C(=O)CSC1=S	-9.8	-0.5	-37.9	-3.5	-12.6	30.1
CCOc1ccc(NC(=S)NCCCn2ccnc2)cc1	3.9	-0.1	9.5	-13.2	-15.9	7.8
Cc1ccc(CNC(=O)c2cn(C)c3ccc(S(=O)(=O)N4CCOCC4)cc3c2=O)cc1	11.4	1.6	0.4	-4.7	-26.5	52.1*
C/C(CCC(C)C)=N\NS(=O)(=O)c1ccc(C)c([N+](=O)[O-])c1	1.8	1.7	81.7*	4.6	-4.9	8.5
O=C1NN(c2cccc(Br)c2)C(=O)/C1=C\c1ccc(N2CCOCC2)cc1	4.8	-0.7	3.9	nt	-12.7	52.6*
COc1ccccc1-c1cn[nH]c1-c1ccc(OCc2ccccc2)cc1O	-3.8	213.7*	-3.8	-0.3	0.9	31.0
CCCOc1ccc2oc(=O)c3c(c2c1)CCCN3C(=O)CN1CCN(c2ncccn2)CC1	-7.3	0.9	3.2	4.8	15.6	55.6*
SMILES	BJeLR viability	PfHsp40 yeast	MazEF act	PrPC surface inh	PrP UTR inh	VHR inh abs
CCc1ccc(NP(=O)(Oc2ccccc2F)Oc2ccccc2F)cc1	3.1	42.6*	-11.3	2.4	-28.7	1.8
COc1ccccc1NC(=O)NCC1(N(C)C)CCCCC1	0.8	0.2	-0.8	-1.3	-11.6	-8.1
CCc1ccccc1N1C(=O)CC(N2CCc3ccccc32)C1=O (stereo not drawn)	-8.7	69.0*	-5.4	3.3	-6.8	9.1
O=c1oc2ccccc2n1Cc1cccc(F)c1	2.2	1.2	-13.0	5.3	-14.9	52.6*
O=C(CCN1C(=O)/C(=C\c2cccs2)SC1=S)NC1=NCCS1	2.7	0.1	9.9	0.5	-16.4	-0.9
CCN(CC(=O)Nc1ccc2c(c1)OCCO2)C(=O)CN1C(=O)NC(C)(c2ccc(C)cc2)C1=O (stereo not drawn)	nt	1.0	4.7	6.8	-0.9	nt
C[C@H]1C=CC(=O)O[C@H]1c1ccccc1	5.4	-1.5	2.2	2.5	-5.2	nt
Cc1ccccc1Oc1ccc(-c2nc(N)nc(N)n2)cc1	5.2	118.8*	-1.1	7.5	-27.7	13.2
CCN1C(=O)C2(C(C(=O)c3ccc(C)o3)=C(O)C(=O)N2CCCN2CCOCC2)c2ccccc21 (stereo not drawn)	-3.6	-1.8	1.2	-6.7	-21.5	18.2
Cc1cc(C)c2cc3c(N)c(C(=O)Nc4c(C)[nH]c(=O)[nH]c4=O)sc3nc2c1	-1.7	-0.5	155.5*	3.4	-22.8	-1.6
O=C(O)c1ccc2[nH]c3c(c2c1)CCCC3	3.2	34.6*	-29.3	9.8	6.5	11.4
NS(=O)(=O)c1ccc(CCNC(=O)CSc2ccc(Cl)cc2Cl)cc1	-1.2	-0.9	63.0*	-1.6	-10.3	22.6
Cc1ccc2nc(C(Cl)(Cl)Cl)nc(N/N=C/c3ccc([N+](=O)[O-])cc3)c2c1	nt	-0.6	55.2*	-0.9	-22.6	nt
CCN(C(=O)COC(=O)c1c(NC(C)=O)sc(C)c1C)c1c(N)n(Cc2ccccc2)c(=O)[nH]c1=O	nt	-0.8	1.3	-2.3	-12.0	nt
Cc1ccc2nc3c(cc2c1)c(C)nn3-c1ccccc1	-7.0	-0.9	3.1	-7.7	-24.0	-29.1
COc1cc(C2C(C#N)=C(N)OC3=C2C(=O)CC(C)(C)C3)c([N+](=O)[O-])cc1OC (stereo not drawn)	-0.1	1.0	-126.5	-3.6	-17.8	18.9
CCOC(=O)C1=C(C)N=c2sc(=Cc3ccc(OCC(=O)O)cc3)c(=O)n2C1c1ccc(SC)cc1 (stereo not drawn)	nt	nt	nt	5.4	nt	nt
O=C(CSCc1cccc(Br)c1)N=Nc1c(O)[nH]c2ccccc12	8.1	1.1	-0.5	-10.1	-20.3	18.9
Cc1ccc(OCc2n[nH]c(=S)n2-c2ccc(Cl)cc2)cc1	0.4	-0.8	-1.8	-0.8	-40.1	27.2
COCCN1C(=O)CCC1(C)c1nnnn1-c1c(C)cccc1C (stereo not drawn)	nt	nt	nt	-0.1	nt	nt
